# An excerpt weighted towards active compounds, which were near 2.7% of everything screened.
# CHT inh – inhibitors of human choline transporter CHT; CHT-expressing cells, membrane potential dye, choline response; hits give low values; hit rate 0.86% among 310,000; B-score at 10 µM; AID 488975; Q9GZV3;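 active = B-score over 3 SD under the library average, and starting fluorescence ratio not unusually high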;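 also: choline stimulus applied at its EC90 after an EC20 pre-addition; B-score computed on integrated fluorescence ratio after choline addition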
# Target sequence (Q9GZV3 whole entry, looked up): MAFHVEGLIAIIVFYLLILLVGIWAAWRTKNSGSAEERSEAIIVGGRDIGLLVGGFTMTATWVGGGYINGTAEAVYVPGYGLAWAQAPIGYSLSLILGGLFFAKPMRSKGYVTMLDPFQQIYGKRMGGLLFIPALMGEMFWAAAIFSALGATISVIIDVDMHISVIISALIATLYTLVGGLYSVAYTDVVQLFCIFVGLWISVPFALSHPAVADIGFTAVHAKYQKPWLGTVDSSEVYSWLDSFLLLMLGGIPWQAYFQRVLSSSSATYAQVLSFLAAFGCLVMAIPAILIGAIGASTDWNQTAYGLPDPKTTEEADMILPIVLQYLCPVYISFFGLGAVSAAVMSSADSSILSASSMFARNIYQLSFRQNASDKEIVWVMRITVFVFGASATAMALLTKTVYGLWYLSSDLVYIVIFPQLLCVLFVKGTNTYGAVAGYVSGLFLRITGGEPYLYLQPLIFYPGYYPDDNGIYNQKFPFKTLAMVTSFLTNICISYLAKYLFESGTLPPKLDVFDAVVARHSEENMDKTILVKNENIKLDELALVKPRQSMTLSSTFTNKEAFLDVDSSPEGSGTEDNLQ
# IDE cell activ – boosts human insulin-degrading enzyme activity in HEK cells. P14735. FAbeta-B cleavage, fluorescence polarization; 0% vehicle, 100% cell-free pure enzyme wells. activation, % at 5.96 µM. hit rate 0.073% among 340,000;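 active = activation above the mean of all tested compounds plus 3 SD, set per screening campaign, cut at about 17% in these data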
# IDE inh – inhibitors of human insulin-degrading enzyme in cells; P14735; HEK cells, FAbetaB cleavage, fluorescence polarization; inhibition, % at 5.59 µM; hit rate 0.41% among 320,000; AID 434962;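 active = percent inhibition above the average of all tested compounds plus 3 SD, set per screening campaign, cut at about 16% in these data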;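 also: IDE supplied by intact live HEK cells; FP after avidin binding of uncleaved biotin substrate so inhibition keeps polarization high; 0% = DMSO wells and 100% = 60 µM reference IDE inhibitor Ii1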
# TMEM16A act – mouse TMEM16A channel activation, primary screen; HEK293 TMEM16A/YFP-H148Q/I152L, iodide quench fluorescence; hits give low values; B-score at 10 µM; hit rate 0.3% among 340,000; Q8BHY3;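 active = fluorescence-ratio B-score plate-corrected deviation score at least 3 library SD below zero, with starting fluorescence score within 5 deviations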;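 also: channel opened by trigger with iodide after compound preincubation; score built on the fluorescence ratio of max minus min over baseline; more negative score means more quench and so TMEM16A activation or potentiation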
# CHT PAM – human CHT allosteric activation; hit rate 0.49% among 310,000; B-score at 10 µM; CHT-expressing cells, membrane potential dye, choline EC20; hits give high values; LV-AA mutant CHT in HEK293 cells; AID 488977; Q9GZV3;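 active = initial fluorescence not abnormally high and integrated response B-score, plate-corrected, over 3 SD above library mean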
# TMEM16A inh – mouse TMEM16A channel inhibition, primary screen. Q8BHY3. HEK293 TMEM16A/YFP iodide influx fluorescence, ionomycin. normalized B-score (activity score, 25-100; higher = stronger inhibition) at 10 µM. hit rate 1.2% among 310,000;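 active = ratio plate-corrected score three or more library SD toward inhibition, starting fluorescence score within five deviations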;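 also: score derived from kinetic fluorescence span divided by baseline fluorescence per well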
# An asterisk follows results filed as active; i = inactive; · = not tested or not shown.
SMILES,CHT inh,IDE cell activ,IDE inh,TMEM16A act,CHT PAM,TMEM16A inh
Cc1c(Br)c(O)c(Br)c2sc(=O)oc12,-8.2*,-5,-2,i,i,i
O=C1/C(=C/c2ccc(O)c([N+](=O)[O-])c2)SC(=S)N1Cc1ccccc1,i,3,-2,i,i,i
Cc1ccc(S(=O)(=O)N2[C@@H](c3cccc(Cl)c3)C(C(=O)O)=CC[C@H]2c2ccc(C(C)C)cc2)cc1,i,0,0,i,i,100*
COc1ccc2c(c1)c(CC(=O)NCc1cc([N+](=O)[O-])ccc1O)c(C)n2C(=O)c1ccc(Cl)cc1,i,-2,7,i,i,100*
CCOC(=O)C1CCN(C(=O)C2CCN(c3ncnc4c3nc3n4CCCCC3)CC2)CC1,i,3,-2,i,i,i
O=C(CCCOc1cccc(Br)c1)NCCOc1ccccc1,i,-2,-2,i,i,i
CC1CCCCC12NC(=O)N(CC(=O)c1ccc3c(c1)OCO3)C2=O (configuration not stated),i,1,-4,i,i,i
NC(=O)C[C@H](N)c1cn([C@@H](CC(N)=O)C(=O)N2CCNCC2)nn1,i,2,5,-10*,i,i
CC(C)(C)c1ccc(C(=O)CC(=O)c2cc(Cl)ccc2O)cc1,i,3,-9,i,i,25*
COc1cccc(CN2CCNC(=O)C2CC(=O)N(Cc2cnn(C)c2)C(C)C)c1 (configuration not stated),i,-8,3,-7.6*,i,i
CCc1nc(SCc2nc3ccccc3[nH]2)c2oc3ccccc3c2n1,i,0,0,i,i,25*
CCN1CCN(S(=O)(=O)c2c[nH]c(C(=O)OC)c2)CC1,i,2,5,i,i,i
CCc1c(C)c(C#N)c2nc3ccccc3n2c1NC,i,4,0,i,i,i
O=C(Nc1cccc(Cl)c1N1CCOCC1)c1ccco1,i,2,6,i,i,i
CN(C)CCCn1c(=S)[nH]c2ccccc2c1=O,i,5,1,i,i,i
CCN(CC)S(=O)(=O)c1cccc(-c2nnc(SCCCC(=O)c3ccc(F)cc3)o2)c1,i,4,-6,-4.6*,i,i
CCCCOc1ccc(S(=O)(=O)Nc2cc(OC)ccc2OC)cc1,i,2,-5,i,i,25*
COc1cccc(C2=CC(c3ccc(N(C)C)cc3)n3ncnc3N2)c1 (configuration not stated),-9.3*,·,18*,·,i,i
O=S(=O)(Nc1ccc(-c2ccc(N3CCOCC3)nn2)cc1)c1ccc(Cl)c(Cl)c1,i,4,1,i,i,25*
COc1ccc(-n2cc(-c3ccc(C)cc3)[n+]3c2SCC3)cc1,i,5,1,i,i,i
O=C(c1cccc(C(=O)N2CCN(Cc3ccccc3)CC2)c1)N1CCN(Cc2ccccc2)CC1,i,1,4,i,i,25*
CC(C)C[C@H](NC(=O)c1[nH]cnc1C(=O)Nc1ccc(CNC(=O)OC(C)(C)C)cc1)C(=O)OCc1ccccc1,i,5,-1,i,i,i
Cc1cc(Cl)ccc1OCC(=O)OC(C)C(=O)N(C)C (configuration not stated),i,3,3,i,i,i
CC(NC(=O)c1ccccc1F)c1nnc(SCC(=O)NC2=NCCS2)n1C (configuration not stated),i,6,5,i,i,i
N#Cc1cccc(NC(=O)COC(=O)c2cc(S(=O)(=O)Nc3ccccc3Cl)ccc2O)c1,·,1,-4,i,·,·
SMILES,CHT inh,IDE cell activ,IDE inh,TMEM16A act,CHT PAM,TMEM16A inh
COCc1c(C#N)c(NCc2cc(OC)c(OC)c(OC)c2)nc(C)c1[N+](=O)[O-],i,6,2,i,i,25*
CSc1ccc(C(=O)N2CCC(CCC(=O)NCc3ccc(F)cc3)CC2)cc1,·,-3,·,i,·,·
O=S(=O)(c1ccc(F)c(F)c1F)N1CCN(c2ncnc3sccc23)CC1,·,-2,5,i,·,·
Cc1ccc(CCNC(=O)c2cc(S(=O)(=O)N3CCCC3)cn2C)cc1,i,6,1,i,i,i
CC(=O)NCCc1ccc(C(=O)CSc2nnc(C3CC3)n2C2CC2)cc1,·,0,3,i,·,·
O=P(CCCCCCCCCP(=O)(c1ccccc1)c1ccccc1)(c1ccccc1)c1ccccc1,i,-2,5,i,i,100*
CCc1ccc(-c2nc(CS(=O)CC(=O)O)c(C)o2)cc1 (configuration not stated),i,18*,-4,i,i,i
Cc1ccc(CS(=O)(=O)Cc2ccc(C(=O)NC3CCCC3)o2)cc1,i,6,4,i,i,i
O=C(O)c1[nH]c2ccccc2c1NS(=O)(=O)c1ccc(F)cc1,i,3,5,-49*,i,i
Cc1nc(SC(C)C(=O)NC2CCCC2)c2ccccc2n1 (configuration not stated),·,1,0,-31*,·,·
CCN(CC)c1ccc(C=C2SC(=S)NC2=O)cc1,·,-105,·,-5.1*,·,·
Cc1ccc(-c2ccc(C(=O)NCCCNC(=O)c3cnccn3)o2)cc1Cl,i,0,-3,i,i,i
CC(=O)N1c2ccc(N=Cc3cc(Br)cc(Br)c3O)cc2CC1C (configuration not stated),-5.3*,·,-3,·,i,i
CC(=O)Nc1ccc(OCC(O)CN2CCN(S(=O)(=O)c3ccc(NC(C)=O)cc3)CC2)cc1 (configuration not stated),i,-1,6,i,i,100*
O=C(NNC(=O)c1ccccc1F)c1ccc(NS(=O)(=O)c2ccc(F)cc2)cc1,·,7,·,i,·,·
CC(=O)Nc1ccc(NC(=O)COC(=O)CCCc2c[nH]c3ccccc23)cc1,i,9,-6,i,i,i
CCN(C(=S)NCc1ccccc1)c1ccccc1,i,-4,-4,i,i,i
NC(=O)CSc1nnc2n(-c3ccccc3)c(=O)c3c4c(sc3n12)CCCCC4,i,0,2,i,i,i
Cc1onc(-c2ccccc2Cl)c1C(=O)Nc1cccc2cccnc12,i,4,-2,i,i,100*
COc1cccc(OCC(=O)Nc2ccncc2)c1,i,2,-1,i,i,i
Fc1ccc(C2=CC(c3ccc(Br)o3)n3ncnc3N2)cc1 (configuration not stated),i,-67,92*,i,i,i
COc1cc(NC(=O)c2cnc(N)s2)cc(C(=O)Nc2cccc(C(F)(F)F)c2)c1,i,·,14,·,i,i
CC(C)CN1CCC(=O)N([C@H](CO)c2ccccc2)CC1,i,37*,3,i,i,i
O=C(CN1CC[n+]2c(-c3cccs3)csc21)c1ccc(-c2ccccc2)cc1,i,-16,10,i,i,i
